Bioassay records (PubChem BioAssay)
The list is not random: actives were taken first. Their share in the collection is about 4%.
LMP1 NFkB inh: Epstein-Barr LMP1 NF-kappaB reporter inhibition; 350,000 tested, 0.69% active; inhibition, % at 12.5 µM; LMP1-induced NF-kappaB luciferase reporter cells, luminescence; in the data active = inhibition above about 41%; inconclusive = no clear call, values can overlap the other calls
TWEAK-Fn14 inh: blocks TWEAK-Fn14 interaction in a reporter cell assay; TWEAK-stimulated Fn14 reporter cells, luciferase luminescence, 8 h; 360,000 tested, 2% active; inhibition, % at 10 µM; AID 1159606; in the data active = inhibition above about 50%
TRPM1 prom inh: MITF TRPM1 promoter inhibition in SK-MEL-5 cells | SK-MEL-5 TRPM1 promoter luciferase, 24 h | inhibition, % at 12.5 µM | 330,000 tested, 0.83% active;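 active = mean inhibition across replicates of 60% or more, whatever share of single replicates reaches that level; inconclusive = some that reach 60%, reason not given; inactive = mean inhibition across replicates below 60%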
HIF-2a inh: inhibitors of HIF-2a | 360,000 tested, 0.72% active | 786-0 RCC cells HIF-2a reporter, luciferase luminescence, overnight | AID 624352 | inhibition, % at 18.8 µM;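 active = inhibition of the luminescence signal of 40% or more relative to plate controls, in a single-dose primary screen at 18.75 µM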
Peg3 prom inh: inhibitors of Peg3 promoter | HeLa PEG-Prom luciferase reporter, luminescence, overnight | inhibition, % at 20 µM | 360,000 tested, 1.7% active | AID 588405;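 active = inhibition of at least 50% at 20 µM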
TROY signal inh: blocks TROY-dependent signaling in reporter cells | inhibition, % at 10 µM | AID 1347056 | 360,000 tested, 0.98% active | Q293 LMP1-TROYcd NF-kB luciferase reporter, 4 h;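 active = compounds whose plate-normalised and pattern-corrected inhibition of the luciferase reporter signal at the single screening dose is 50% or more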
Mdm2 MdmX conf: confirmation of inhibitors of human Mdm2/MdmX interaction, set 2. inhibition, % at 8 µM. AID 504601. shares compounds with HIF-2a inh. SaOS-2 split-luciferase Mdm2/MdmX complementation, luminescence. 740 tested, 99% active;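 active = mean inhibition of the luminescence signal across two replicates at or above 26 percent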
Target sequence (O15151 whole entry, looked up): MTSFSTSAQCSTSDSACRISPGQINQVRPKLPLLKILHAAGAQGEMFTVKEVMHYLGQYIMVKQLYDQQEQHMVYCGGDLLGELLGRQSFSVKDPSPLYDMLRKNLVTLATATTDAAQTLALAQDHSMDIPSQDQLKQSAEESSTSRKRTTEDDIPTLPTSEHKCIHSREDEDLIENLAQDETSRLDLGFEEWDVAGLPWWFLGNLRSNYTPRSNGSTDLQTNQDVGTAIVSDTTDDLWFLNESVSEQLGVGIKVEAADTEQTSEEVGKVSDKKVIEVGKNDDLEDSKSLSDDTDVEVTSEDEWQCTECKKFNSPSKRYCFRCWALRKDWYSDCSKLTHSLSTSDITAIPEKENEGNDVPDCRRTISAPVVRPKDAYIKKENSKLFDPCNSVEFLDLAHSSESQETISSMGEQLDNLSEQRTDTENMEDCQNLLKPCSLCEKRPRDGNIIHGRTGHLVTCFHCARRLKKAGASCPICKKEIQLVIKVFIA
Target sequence (Q00987 whole entry, looked up): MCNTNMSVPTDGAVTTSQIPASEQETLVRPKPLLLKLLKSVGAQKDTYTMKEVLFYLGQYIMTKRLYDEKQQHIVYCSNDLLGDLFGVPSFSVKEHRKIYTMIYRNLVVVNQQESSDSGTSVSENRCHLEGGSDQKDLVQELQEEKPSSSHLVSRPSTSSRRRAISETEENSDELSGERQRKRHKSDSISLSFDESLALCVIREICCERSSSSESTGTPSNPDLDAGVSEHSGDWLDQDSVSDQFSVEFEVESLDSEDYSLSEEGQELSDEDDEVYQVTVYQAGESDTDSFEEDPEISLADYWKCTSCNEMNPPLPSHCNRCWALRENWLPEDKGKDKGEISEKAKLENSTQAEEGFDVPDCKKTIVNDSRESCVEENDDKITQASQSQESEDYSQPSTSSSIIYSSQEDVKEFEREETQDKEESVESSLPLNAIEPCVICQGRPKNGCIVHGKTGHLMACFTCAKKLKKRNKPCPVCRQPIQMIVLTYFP
HIF-2a inh conf: HIF-2a inhibition, single concentration confirmation | shares compounds with HIF-2a inh | inhibition, % at 18.8 µM | 786-0 RCC cells, HIF-2a luciferase reporter luminescence, overnight | 1,800 tested, 56% active;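 active = mean inhibition across four replicates of at least 40 percent at the single tested concentration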
HIF-1a counter: HIF-1a inhibition counter-screen for HIF-2a hits; inhibition, % at 18.8 µM; 1,800 tested, 72% active; MiaPaCa-2 HIF-1a luciferase reporter, desferoxamine, overnight; AID 651589; shares compounds with HIF-2a inh;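 active = mean inhibition of the reporter signal across four replicates at the single tested dose of 50% or more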
Large screens that a line does not name were inactive (follow-up assays come after a bar, where shown).

CCN1C[C@@H]2[C@@H]3C(=O)N(C)C(=O)[C@@H]3[C@](CC)(C1=O)N2C(=O)c1ccc(Cl)cc1	none
CN1CC[C@@H]2C(=O)N3CCc4ccc(-c5ccc6c(c5)OCO6)cc4[C@@H]3C[C@@H]21	none
CC(=O)OC(C)(C)/C=C/C(=O)[C@](C)(O)C1[C@H](O)C[C@@]2(C)C3CC=C4C(C=C(O[C@@H]5O[C@H](CO)[C@@H](O)[C@H](O)[C@H]5O)C(=O)C4(C)C)[C@]3(C)C(=O)C[C@]12C (stereo partly drawn)	HIF-2a inh 46, Peg3 prom inh 57 | HIF-2a inh conf inactive | HIF-1a counter inactive
CC(C)(C)c1ccc(C(O)CCCN2CCC(C(O)(c3ccccc3)c3ccccc3)CC2)cc1 (stereo not drawn)	TRPM1 prom inh 94, HIF-2a inh 97, Peg3 prom inh 96 | HIF-2a inh conf inactive | HIF-1a counter 108
Cn1nnnc1Sc1ncnc2scc(Br)c12	TWEAK-Fn14 inh 99, HIF-2a inh 96, Peg3 prom inh 104, TROY signal inh 68 | HIF-2a inh conf 65 | HIF-1a counter 105
CC(=O)Nc1ccc(Nc2cc(N3CCOCC3)c3nonc3c2[N+](=O)[O-])cc1	HIF-2a inh 42 | HIF-2a inh conf inactive | HIF-1a counter 76
CC(C)C(=O)N1CCN(c2ccc(NC(=O)c3ccc(Br)o3)cc2)CC1	none
O=C(CCl)N(Cc1cc(=O)[nH]c2ccccc12)c1ccccc1	TWEAK-Fn14 inh 82, TRPM1 prom inh 69, HIF-2a inh 47, Peg3 prom inh 85 | Mdm2 MdmX conf 101 | HIF-2a inh conf 70 | HIF-1a counter 104
O=c1cccc2c1c1cc[nH]c3ccc(=O)n2c31	TWEAK-Fn14 inh 54 | Mdm2 MdmX conf 93
CCc1ccc(S(=O)(=O)Nc2cccc(-c3ccc4nnc(C)n4n3)c2)s1	none
CCN(C(=O)COC(=O)/C(=C/c1ccccc1)n1nnnc1C)C1CCCCC1	HIF-2a inh 42 | HIF-2a inh conf inactive | HIF-1a counter 63
COc1ccc(CN(CCC(c2ccccc2)c2ccc(OC(C)C)cc2)C(=O)CCl)cc1OC (stereo not drawn)	TRPM1 prom inh 106, HIF-2a inh 96, Peg3 prom inh 106 | Mdm2 MdmX conf 103
O=[N+]([O-])c1ccc(Oc2cccc(Br)c2)c2ccncc12	HIF-2a inh 45 | HIF-2a inh conf inactive | HIF-1a counter 77
CS(=O)(=O)c1nc(-c2ccc(F)cc2)cc(C(F)(F)F)n1	TWEAK-Fn14 inh 86, TRPM1 prom inh 97, HIF-2a inh 95, Peg3 prom inh 106, TROY signal inh 52 | HIF-2a inh conf 55 | HIF-1a counter 102
O=C(/C(=C\c1ccccc1)c1nc2ccccc2[nH]1)c1ccc(Cl)cc1	HIF-2a inh 64, Peg3 prom inh 87 | HIF-2a inh conf inactive | HIF-1a counter 100
CN(C)CCNC(=O)c1cccc(-c2cnc3c(NC=O)cc(-c4cc(F)c(F)c(F)c4)cn23)c1	HIF-2a inh 88 (no result: LMP1 NFkB inh, TRPM1 prom inh) | HIF-2a inh conf inactive | HIF-1a counter 107
Cc1ccc(/C=N/NC(=O)c2cc3c(ccc4ccccc43)o2)cc1[N+](=O)[O-]	none
Cc1ccc(S(=O)(=O)NNc2c3ccccc3nc3ccc(Cl)cc23)cc1	none (no result: TRPM1 prom inh)
COc1ccc(CCC(=O)NC2CCCc3ccccc32)cc1OC (stereo not drawn)	none
COc1ccc(CCNC(=O)c2cc3c(=O)n4cccc(C)c4nc3n(Cc3ccco3)c2=N)cc1OC	TWEAK-Fn14 inh 87, HIF-2a inh 60 | Mdm2 MdmX conf inactive | HIF-2a inh conf inactive | HIF-1a counter inactive
CCOC(=O)c1nn(-c2ccc(Cl)cc2)c(C)cc1=O	none (no result: LMP1 NFkB inh)
CCOC(=O)c1c(NC(=O)/C=C/C(=O)O)sc(C)c1-c1ccc(C(C)(C)C)cc1	TWEAK-Fn14 inh 98, TROY signal inh 90 | Mdm2 MdmX conf 103
O=C(NCC(c1ccco1)N1CCCC1)c1cc2ccccc2s1 (stereo not drawn)	none
O=C(COC(=O)c1ccc(Cl)nc1)NCCc1ccccc1	none
Cc1ccc(-c2nnn3c2nc(Cl)c2ccccc23)cc1	none
CCc1ccc(N2C=C(C(=O)OC)C(c3ccc(OC)cc3)C(C#N)=C2N)cc1 (stereo not drawn)	HIF-2a inh 53 (no result: LMP1 NFkB inh, TWEAK-Fn14 inh, TRPM1 prom inh, Peg3 prom inh, TROY signal inh) | HIF-2a inh conf 74 | HIF-1a counter 99
c1csc(CNc2ncnc3ccc(-c4ccc5c(c4)OCCO5)cc23)c1	none
O=P(Nc1ccccc1)(Nc1ccccc1)c1ccccc1	none
O[C@@H]1[C@@H](O)C=C2CCN3Cc4cc5c(cc4[C@H]1C23)OCO5 (stereo partly drawn)	TWEAK-Fn14 inh 75, TRPM1 prom inh 63, HIF-2a inh 51, Peg3 prom inh 63, TROY signal inh 68 | HIF-2a inh conf 40 | HIF-1a counter 103
C=C(C)COc1ccc(-c2[nH]ncc2-c2ccc(Br)cc2)c(O)c1	none
COc1cc(OC)c(OC)cc1/C=C/C(=O)c1ccc(NS(=O)(=O)c2ccc(C)cc2)cc1	TWEAK-Fn14 inh 61.5, HIF-2a inh 58.6 | HIF-2a inh conf inactive | HIF-1a counter 50.4
CC(C)CN=C(NS(=O)(=O)c1ccccc1)C(Cl)(Cl)Cl	TWEAK-Fn14 inh 98.6, TRPM1 prom inh 85.9, HIF-2a inh 91.7, Peg3 prom inh 99.5, TROY signal inh 51.0 | HIF-2a inh conf 93.0 | HIF-1a counter 104.8
CC[C@H](C)[C@@H](CN[C@H](CCCCNC)CNC)NCC1CCCC1	none
Cc1cccc(C)c1NC(=O)CCCSc1nc2ccccc2s1	none
COC(=O)c1ccc2c(c1)C(C)(C)C(/C=C/c1ccc(OC)c(OC)c1OC)=[N+]2C	TRPM1 prom inh 101, HIF-2a inh 95, Peg3 prom inh 107 | Mdm2 MdmX conf 103 | HIF-2a inh conf 88 | HIF-1a counter 107
CSc1ncc(C(=O)Nc2cc(C)ccc2C)c(C)n1	none
NCCCCCc1nnc(SCc2ccccc2Cl)o1	HIF-2a inh 68 | HIF-2a inh conf 83 | HIF-1a counter 68
Cn1nnnc1Sc1ncnc2scc(-c3ccc(Br)cc3)c12	TWEAK-Fn14 inh 88, TRPM1 prom inh 94, HIF-2a inh 93, Peg3 prom inh 103, TROY signal inh 60 | Mdm2 MdmX conf 103 | HIF-2a inh conf 100 | HIF-1a counter 106
COc1cc(C(C[N+](=O)[O-])c2c(-c3ccccc3)cc3ccccn23)cc(OC)c1OC (stereo not drawn)	HIF-2a inh 43 | HIF-2a inh conf inactive | HIF-1a counter 68
